HCV inhibitor: inhibitors of hepatitis C virus infection; Huh7.5.1 HCVcc-Cre infection, luciferase reporter, 44 h; Potency, µM (titrated, usually from 41.8 µM), for inactives: top-dose activity change, negative = inhibition, most hits filed as inhibitors; 3.4% of 340,000 active; AID 651820; note: potency is the fitted concentration of half-maximal effect; % is set by controls: 0 for no effect and ±100 for the full control effect
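Whole-lifecycle infectious HCVcc-Cre system; cells 1,000/well, compound then virus (~0.5 moi) added 4 h after plating, 44 h culture. Luciferase read 15 sec following 15 min substrate incubation, room temp.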
HCMV antiviral: human cytomegalovirus inhibition. HFF cells, HCMV-luciferase reporter, 72 h; stronger effect = lower value. activity change, negative = inhibition, % at 57.5 µM. 4.5% of 410,000 active; in the data active = activity change below about -60%; inconclusive = no clear call, values can overlap the other calls; inactive = above about -39%; note: % is set by controls: 0 for no effect and ±100 for the full control effect
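Screen run at 2 compound doses on HFFs infected with reporter HCMV, MOI 1 PFU/cell. Luciferase activity from cell lysates at 72 h post infection gave inhibition relative to buffer-only and Salinomycin wells.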
Shiga inhibitor: inhibitors of Shiga toxin in Vero cells | Vero cells, Shiga toxin protein synthesis inhibition reporter | 9.2% of 290,000 active | inhibition, % at 38.7 µM; in the data active = inhibition mostly above about 28%, no sharp cut-off; inactive = mostly below about 43%; note: 0% is about no effect
Pf growth 96h: inhibits malaria parasite growth, 96 h | P. falciparum luciferase reporter growth, 96 h | Potency, µM (series often up to 28.7 µM), for the others: at the top dose activity change, negative = inhibition, actives largely listed as inhibitors | 6.9% of 320,000 active | AID 504834; note: potency is the fitted concentration of half-maximal effect; % is set by controls: 0 for no effect and ±100 for the full control effect
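Compounds incubated with erythrocytes infected by luciferase-expressing P. falciparum (2% hematocrit, 0.05% parasitemia final) for 96 hours, 37 C in 5% CO2. Growth inhibition scored as decreased luciferase luminescence.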
CHX counter: affects cycloheximide protein synthesis inhibition readout, counter-screen; cell reporter, cycloheximide protein synthesis inhibition counterscreen; max response, %; 12% of 300,000 active; AID 2314; in the data active = max response mostly above about 13%, no sharp cut-off; inactive = mostly below about 14%; note: read at 38.3 µM for the half of the compounds with a filed dose; 0% is about no effect
Pf growth 48h: P. falciparum growth inhibition at 48 hours (one generation); P. falciparum luciferase growth in erythrocytes, 48 h; Potency, µM (series often up to 28.7 µM), inactives show at the top dose activity change, negative = inhibition, hits mostly inhibitors; 5.9% of 310,000 active; AID 504832; note: potency is the fitted concentration of half-maximal effect; % is set by controls: 0 for no effect and ±100 for the full control effect
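A one-generation exposure of luciferase-tagged malaria parasites in RPMI 1640/Albumax erythrocyte culture, 37 C and 5% CO2. Inhibition is inferred from decreased luminescence after adding detection reagent.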
* marks the source's active call; other numbers are inactive results; i = inactive; u = inconclusive; x = no result shown; [ ] = dose if it differs, or a comment. Only some compounds are listed: those with a hit (about 21% of all), similar ones and a draw of the others. Unless noted, calls come from the whole dose curve; as a rule, active = well fitted inhibition curve with a large enough effect; inconclusive = small, poorly fitted or top-dose-only effect, or another doubt; inactive = no such curve, though single readings can be large or run the other way.

SMILES | HCV inhibitor | HCMV antiviral | Shiga inhibitor | Pf growth 96h | CHX counter | Pf growth 48h
COc1ccccc1C(=O)NC(=Nc1nc2ccccc2o1)NC(=O)c1ccccc1OC | u | 63.3 | 21.9* | -28.3% | 16.9* | u
COc1ccc(C)cc1N(C(=O)c1ccccc1)c1nc2ccccc2s1 | 15.8µM* | -23.6 | -1.9 | 13.1µM* | -0.3 | 11.7µM*
COc1ccc(OC)c(NC(=O)CSc2ncnc3sc(C)cc23)c1 | 5.9% | -19.5 | x | x | x | x
Clc1cccc(CON/C=N/c2ncnc3sccc23)c1 | u | -28.7 | 3.8 | 42.0% | -2.4 | u
COc1cccc([C@@H]2Oc3ccc(OC)cc3C(=O)[C@H]2OC(=O)Nc2cc(OC)c(OC)c(OC)c2)c1 | u | x | 45.5* | 2.2% | 11.1* | u
Cc1ccc(-c2ccc(/C=N/NC(=O)c3ccccc3O)o2)cc1 | x | x | 38.1 | 0.828µM* | 12.7 | 0.586µM*
CCCC(=O)OC[C@H]1CN(C2CCCC2)S(=O)(=O)c2c(F)cccc2O1 | x | -0.4 | x | x | x | x
Oc1ccc(-c2[nH]ncc2-c2cnn(-c3ccccc3)c2)c(O)c1 | -15.8% | u | 20.3 | u | -0.9 | 0.0%
C=CCc1cccc(/C=N/NC(=O)c2ccccc2OC)c1O | u | -97.4* | 135.1* | u | 30.0* | u
Cc1ccc(C)c(Cn2c(SCC(=O)N(C)Cc3ccccc3)nc3ccccc32)c1 | x | -18.7 | x | x | x | x
COc1ccc2c(Cl)c(C(=O)NN)sc2c1 | -7.0% | u | 27.2 | u | 25.5 | 31.1%
COc1cccc(C(=O)OC(C)C(=O)Nc2ccc3c(c2)OCO3)c1 (stereo unspecified) | u | -12.8 | x | 18.5% | x | 2.2%
CC(=O)c1ccc(NC(=S)N2CCC(Cc3ccccc3)CC2)cc1 | u | -37.1 | 48.7 | 11.3% | 17.3* | -5.3%
CN(C)S(=O)(=O)c1cccc(NC(=S)N/N=C/c2cccc(O)c2)c1 | 6.8% | -14.9 | 35.6 | u | 18.3 | u
CCOC(=O)c1ccccc1NC(=O)c1cccs1 | u | 0.4 | -16.7 | u | -8.0 | 7.3%
CCOC(=O)CNC(=O)COc1coc(CN2CCN(c3ccccc3F)CC2)cc1=O | 10.2% | 44.5 | -3.7 | u | -2.0 | -17.2%
COc1ccc(CCn2c(O)c(/C=N/N3CCCCC3)c(=O)[nH]c2=O)cc1OC | 3.5% | -9.1 | -6.5 | 0.0% | 2.5 | 3.5%
CCC1(c2ccccc2)C(=O)N(C(=O)OC(C)(C)C)N1C(=O)OC(C)(C)C (stereo unspecified) | 18.3% | 3.4 | x | u | x | 13.1µM*
Cc1ccccc1CN1c2ccccc2S(=O)(=O)c2ccccc21 | x | -0.5 | x | x | x | x
COc1ccccc1NC(=O)N(Cc1ccco1)Cc1cc2ccc(C)c(C)c2[nH]c1=O | u | 46.5 | -1.3 | 3.5% | -4.0 | u
O=c1c2ccccc2nc(SCc2cn3ccsc3n2)n1-c1ccccc1F | u | u | 41.4* | x | 29.6* | u
Cn1ncc(C(=O)N=S(C)(=O)c2ccccc2)c1[N+](=O)[O-] (stereo unspecified) | 6.7% | 18.8 | 14.1 | 41.6% | 2.0 | 23.7%
Nc1c(C(=O)c2ccc(F)cc2)sc(Nc2ccccc2F)c1S(=O)(=O)c1ccc(Br)cc1 | x | -70.7* | x | x | x | x
Cc1ccn2cc(C(=O)Nc3ccccc3N3CCOCC3)nc2c1 | u | 17.3 | 4.0 | u | 6.7 | 4.6%
COC(=O)COc1ccc(-c2nnc(Nc3ccc(O)cc3)c3ccccc23)cc1 | x | -106.7* | x | x | x | x
SMILES | HCV inhibitor | HCMV antiviral | Shiga inhibitor | Pf growth 96h | CHX counter | Pf growth 48h
COc1cccc(C(C(=O)NC2CCCCC2)N(C(=O)c2cccs2)c2ccc3c(c2)OCO3)c1 (stereo unspecified) | u | -83.0* | -6.3 | -100.9% | -4.1 | 10.4µM*
Cc1ccc(CNC(=O)NC2COc3ccccc3C2)cc1 (stereo unspecified) | x | 18.5 | x | x | x | x
Cc1ccc(CSCC(=O)N/N=C/c2cccc(OC3CSC3)c2)cc1 | 10.8% | 11.3 | -2.5 | -11.5% | 0.9 | -0.1%
COc1cccc(Nc2sc(C(=O)c3ccc(Cl)cc3)c(N)c2C(=O)NCc2ccc(C)cc2)c1 | x | -80.1* | x | x | x | x
COCCN(CCOC)C(=O)C1CCN(c2ccc(S(=O)(=O)N3CCOCC3)cc2[N+](=O)[O-])CC1 | 3.4% | -10.6 | x | u | x | u
CCN(CC(=O)Nc1ccc(C)c(S(=O)(=O)N2CCOCC2)c1)Cc1ccccc1 | -24.7% | -22.1 | x | u | x | 11.7µM*
CCOCCCNC(=O)C(NC(=O)c1ccc(NC(C)=O)cc1)c1ccc(Cl)cc1 (stereo unspecified) | 0.2% | -62.9* | -12.7 | u | 1.3 | 6.4%
COc1ccc(-c2ccnc3nc(-n4cccc4)nn23)cc1 | x | 13.0 | -8.8 | u | -2.3 | u
NC(=O)c1ccsc1NC(=O)c1nc(-c2ccccc2)n(-c2ccccc2)n1 | u | -38.4 | 22.8 | 7.38µM* | 9.5 | 7.38µM*
O=C1c2cccc(NCCNCCO)c2C(=O)c2cccc(NCCNCCO)c21 | u | -99.5* | x | x | x | x
Cc1cccn2c(=O)nc(SCC(=O)N3CCC(C)CC3)nc12 | 6.3%[8.37 µM] | -22.5 | x | 23.6% | x | 8.1%
O=C(NC(=S)Nc1cccc(NC(=O)c2ccccc2Cl)c1)c1cccs1 | -28.5% | u | 9.5 | u | 15.3* | 38.0%
O=C(Nc1ccc(S(=O)(=O)Nc2nccs2)cc1)c1ccc(=O)[nH]c1 | 18.8% | -17.7 | -10.2 | 15.4% | -3.4 | 3.3%
O=C(CSc1nc2ccc(Nc3nc(N4CCOCC4)nc(N4CCOCC4)n3)cc2s1)Nc1ccccc1 | x | 0.0 | x | x | x | x
CCN1CCN(Cc2c(O)ccc3c2O/C(=C\C=C\c2ccccc2OC)C3=O)CC1 | -10.9% | -5.1 | 97.4* | 4.15µM* | 57.3* | 2.94µM*
Cc1cccc(N2CCN(C(=O)CSc3nc4ccccc4nc3N3CC(C)OC(C)C3)CC2)c1C (stereo unspecified) | 6.31µM* | -4.5 | -9.4 | u | -0.7 | u
CC(=O)N1CC[n+]2c(-c3ccc(Cl)cc3)csc21 | -18.2% | -32.3 | -14.4 | 27.7% | -4.5 | -7.6%
O=[N+]([O-])c1cccnc1Oc1ccc(F)cc1 | u | u | -1.0 | u | 5.0 | 9.1%
CCNC(=S)NNC(=O)CCc1nc2cc(Cl)ccc2n(Cc2ccccc2)c1=O | u | -11.9 | -8.3 | 5.86µM* | -3.4 | u
CC(=O)Nc1cccc(NC(=O)c2ccccc2Cl)c1 | x | 21.6 | x | x | x | x
O=C(Cc1ccccc1)N/N=C/c1ccc2cccc(O)c2n1 | u | 6.1 | 37.6 | 45.4% | 31.6* | -9.3%
O=C(O)c1ccc(N=Cc2nc(-c3ccco3)oc2O)cc1 | 14.5% | -17.2 | -3.9 | u | -0.5 | 7.7%
